The whole screen tested about 69,000 compounds, of which about 8,600 (12%) showed an effect of 50% or more. The sample holds strong results, similar compounds and a random draw of the others, so the mix is not that of the screen.

In ChEMBL document CHEMBL4513216, “Probing the Open Global Health Chemical Diversity Library for Multistage-Active Starting Points for Next-Generation Antimalarials” (ACS Infect Dis, 2020) one finds INHIBITION data, which are given here for 56 compounds.

This assay has as its system Plasmodium berghei. Briefly: Screen against P. berghei liver stage (PbLuc), transformed with Luciferase, at 10uM. The class given is functional, HepG2. The following applies: tested at 10 uM.
Consider `COc1ccc(C)cc1NC(=O)Nc1cnc(N2CCCC2)nc1`, for which the INHIBITION turned out to be 45.5%.
With `CC(=O)N1CCC2(C1)c1ccccc1S(=O)(=O)N2C` (stereo unspecified) the figure was 50.4%; with `CNC(=O)c1ccc(CNc2ccncc2Cl)cc1`, 57.7%.
Take `CNc1cc(C)nc(C2COCCN2CCOc2ccc(F)cc2)n1` (stereo unspecified): the INHIBITION is given as -12.625%.
With `Cc1cc(C)nc(N2CCC(c3ccnc(N(C)C)n3)CC2)n1`, the INHIBITION worked out at 75.9%.
In the case of `CC(C)[C@@H]1CN(Cc2c[nH]nc2-c2ccc(F)cc2)C[C@H]1NS(C)(=O)=O`, the INHIBITION was determined as -5.22%.
As for `O=C(CCn1cccn1)NCC(c1cccs1)N1CCOCC1` (stereo unspecified), the INHIBITION worked out at 56.1%.
Turning to `Cc1nsc(NC(=O)N2CCCCC2CCCO)n1` (stereo unspecified), the INHIBITION is given as 48%.
To `COc1ccc(-c2cnc3n2CCNC32CCN(S(C)(=O)=O)CC2)cc1` belongs 57.1%; to `O=C(Nc1ccc(N2CCCC2)nc1)N1CCc2sccc2C1`, -11.5%; to `COc1ncc(NCc2cc(C#N)cs2)cc1C(N)=O`, 11.4%.
To `CN1CCC(NC(=O)c2cc(F)cc(Cl)c2O)C1=O` (stereo unspecified) belongs 26.5%; to `CC(CC(=O)NCCNS(C)(=O)=O)C1CCCCC1` (stereo unspecified), 44.5%.
With `CNc1nc(CNC(=O)Nc2ccc([S+](C)[O-])c(F)c2)cs1` (stereo unspecified) the figure was 22.955%.
Take `O=C(c1ccc(Cn2cc(Br)cn2)cc1)N1CCOCC1`: the INHIBITION is 37.7%.
Regarding `CCC(=O)N1CCCC(c2ncc3c(n2)CCN(C)C3)C1` (stereo unspecified), the INHIBITION is reported as 10%.
`Cc1cc(C)n(-c2ccc(C(C)NS(N)(=O)=O)cc2)n1` (stereo unspecified): the INHIBITION is recorded as 37.1%.
To `CN(Cc1cccnc1)C[C@H]1OC[C@@H]2CCN(c3ncccn3)C[C@@H]21` belongs 14%.
With `CCOCC1CN(Cc2csc(C)n2)Cc2nccn2C1` (stereo unspecified) the figure was 1.9%; with `COCc1nc(CNc2cc(C)on2)cs1`, 51.7%.
As for `CC1(C2CCN(CC(N)=O)CC2)CN(Cc2ccccc2)C(=O)O1` (stereo unspecified), the INHIBITION amounted to 1.5%.
With `Cn1cncc1CN1C[C@@H]2OCCN(c3ncccn3)[C@@H]2C1`, the INHIBITION turned out to be 63.7%.
For the compound `CC(=O)Nc1c(C)noc1C=Cc1ccc(C)c(S(=O)(=O)NC2CC2)c1`, the INHIBITION came out at 11.6%.
`N#Cc1ccc(NCc2cc3n(n2)CCCN(C(=O)C2CCC2)C3)nc1`: the INHIBITION is 14.6%.
Turning to `COCCN1CC[C@H](O)[C@@H]1Cc1ccccc1`, the INHIBITION is 0.79%.
With `COc1ccc(-n2cnnc2SCC(=O)NC(C)C)cn1` the figure was 64.5%.
With `CC(=O)N1CCCC(c2ccc(Nc3nc(C)cc(C)n3)cn2)C1` (stereo unspecified), the INHIBITION is on record as 33.5%.
Regarding `NC(=O)CN1CCCC(Cc2ccc(N)nn2)C1` (stereo unspecified), the INHIBITION was determined as 8.72%.
To `Cc1cc(CN2CCCC2c2c(C)nn(C)c2Cl)on1` (stereo unspecified) belongs 47%; to `O=C(CNC(=O)N1CCc2c([nH]c3ccc(Cl)cc23)C1)NC1CCCC1`, -6.91%; to `CSc1nc2cc(C)n(CC(N)=O)c2c(=O)n1CC(C)C`, 42.3%.
To `Cc1cnc(NCC(C)(C)N2CCCCC2)nc1` belongs 23.3%; to `O=C1NCCN1C1CCCN(Cc2coc(-c3cccs3)n2)C1` (stereo unspecified), 33.3%; to `c1cnnc(N2CCCC2CNc2ncnc3c2CCC3)c1` (stereo unspecified), -24.2%.
In the case of `CCn1cc(CN2CCCN(C(=O)c3sc(C)nc3C)CC2)cn1`, the INHIBITION was 7.08%.
With `O=C(c1ccccn1)N1C[C@H]2CC[C@@H](C1)N(C(=O)CCC(F)(F)F)C2` the figure was 6.33%; with `CC(C(=O)NCC1CCN(c2ccncc2)CC1)S(C)(=O)=O` (stereo unspecified), -7.94%.
As to `COCCNC(=O)Cn1c(C)cc2nc(SC)n(CC(C)C)c(=O)c21`, the INHIBITION turned out to be 89.9%.
With `CC(=O)Nc1nc(C(=O)NCc2ccnc(N3CCCC3)c2)cs1`, the INHIBITION is 9.14%.
With `CCCc1nc(C(C)(C)NC(=O)C2CC(=O)N(CCOC)C2)no1` (stereo unspecified) the figure was -3.2%; with `COC(=O)N1CC[C@@]2(C1)[C@H](OC)CN(c1ccccc1)S2(=O)=O`, 31.3%.
For the compound `CCOc1cc(C)nc(N2CCN(Cc3nccn3C)CC2)n1`, the INHIBITION came to 12.2%.
With `Cc1ccc(CN(CCCn2ccnc2)Cc2c(F)cccc2F)s1` the figure was 94.1%; with `COCC1Cn2nnc(-c3cnn(C)c3)c2CN1Cc1ccc(C)o1` (stereo unspecified), -1.12%; with `CC(Cn1cc(Br)cn1)C(=O)Nc1ccncc1` (stereo unspecified), -24.7%.
For `Cc1cc(C)n(CC2CCCN2CC(=O)N(C)Cc2ccc(C)o2)n1` (stereo unspecified), the INHIBITION was 45.7%.
Regarding `CC(C)N1CC[C@H]2[C@H](C[C@@H](Cn3cncn3)N2c2nccs2)C1`, the INHIBITION is 0.71%.
To `N#Cc1ccc(C2CC(=O)Nc3c2cnn3C2CCCC2)cc1` (stereo unspecified) belongs -11.1%; to `O=C(c1cnoc1)N1CCC[C@]2(C[C@H](Oc3ncccc3F)CO2)C1`, -28.2%.
`Cc1cc(C)n(CC2CCCCN2CC(=O)Nc2nccs2)n1` (stereo unspecified): the INHIBITION is on record as 77.6%.
For the compound `Cn1ccc(C(=O)N2CCOC(c3ccccc3)C2)cc1=O` (stereo unspecified), the INHIBITION was 50.5%.
Regarding `CCn1nc(C)c2nnn(CC(=O)Nc3ccc(C)cc3)c(=O)c21`, the INHIBITION stood at 29.2%.
To `CCCOC(C)C(=O)NCc1cc2n(n1)CCCN(C1CCCCC1)C2` (stereo unspecified) belongs 14.8%; to `COC(=O)NCC(=O)N1CCCC1c1nc(-c2ccccc2F)c[nH]1` (stereo unspecified), 60.3%; to `CCCS(=O)(=O)N1CCC2(CN(c3ccsc3)C(=O)CN2C)C1` (stereo unspecified), -24.2%.
`CCN(C)C[C@@H]1CN(Cc2cccc(Cl)c2)C[C@@H]1CO`: the INHIBITION is listed as 43.3%.
